A short description of experiment [1]: antimalarial activity against Dd2 strain (AID 2302;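 active = growth inhibition above 50% at the single 2 µM test dose, taken to imply half-maximal potency below 2 µM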;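 also: 0% = DMSO untreated growth and 100% = chloroquine plus artemisinin killed control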). The note with it: P. falciparum Dd2 in RBCs, LDH growth readout, 72 h; at 2 µM; stronger effect = higher value.
The nature of experiment [2]: HepG2 cytotoxicity, primary screen, cytotoxicity control for P. falciparum antimalarial project, cell-based, ATP luminescence (AID 2303;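 active = inhibition above 50%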;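 also: 0% = DMSO wells and 100% = digitonin-killed cells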). To be noted: HepG2 viability, 24-48 h, at 10 µM, stronger effect = higher value.
For experiment [3], the target named is L-lactate dehydrogenase (Plasmodium falciparum (isolate CDC / Honduras)) (UniProt Q27743). Put plainly: PfLDH activity inhibition – cell lysate, 3D7 strain, counter-screen for P. falciparum growth inhibition project (AID 2304).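 Also: 0% = vehicle and 100% = reference inhibitor.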 To be noted: P. falciparum 3D7 crude extract, LDH APAD/NBT absorbance; at 2 µM; stronger effect = higher value.
L-lactate dehydrogenase (Plasmodium falciparum (isolate CDC / Honduras)), sequence (Q27743 whole entry, looked up): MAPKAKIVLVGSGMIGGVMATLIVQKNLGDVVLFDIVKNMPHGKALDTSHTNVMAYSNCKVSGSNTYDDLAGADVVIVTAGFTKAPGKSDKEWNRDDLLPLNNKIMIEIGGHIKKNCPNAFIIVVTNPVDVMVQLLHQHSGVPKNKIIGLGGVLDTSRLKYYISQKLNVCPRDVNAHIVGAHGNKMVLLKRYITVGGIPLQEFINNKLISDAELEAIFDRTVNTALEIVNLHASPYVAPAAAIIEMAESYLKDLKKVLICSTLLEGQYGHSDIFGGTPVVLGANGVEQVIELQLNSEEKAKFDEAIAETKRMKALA
Experiment [4] can be described thus: inhibition of 3D7 malaria parasite growth – strain 3D7 (AID 2306).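 Also: 0% = DMSO wells and 100% = chloroquine plus artemisinin control wells.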 To be noted: P. falciparum 3D7 erythrocytic growth, LDH absorbance, 72 h; at 2 µM; stronger effect = higher value.
Experiment [5] concerns the target Calcium-dependent protein kinase 1 (Plasmodium falciparum (isolate 3D7)) (UniProt P62344). The experiment in a line: PfCDPK1 kinase inhibitors, biochemical, TCAMS library (AID 1159585; cut-off not given, nearly all actives have IC50 up to about 0.98 µM;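 also: inhibitors leave more ATP so luminescence rises with inhibition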). The note with it: recombinant PfCDPK1, Kinase-Glo ATP depletion luminescence.
In experiment [6] the target is Plasmodium falciparum protein kinase 6 (PK6, PF3D7_1337100) (UniProt Q8IDW1). Put plainly: PfPK6 kinase inhibitors, biochemical, TCAMS library (AID 1159586). The note with it: recombinant PfPK6, Kinase-Glo ATP depletion luminescence.
Plasmodium falciparum protein kinase 6 (PK6, PF3D7_1337100), sequence (Q8IDW1 1-305): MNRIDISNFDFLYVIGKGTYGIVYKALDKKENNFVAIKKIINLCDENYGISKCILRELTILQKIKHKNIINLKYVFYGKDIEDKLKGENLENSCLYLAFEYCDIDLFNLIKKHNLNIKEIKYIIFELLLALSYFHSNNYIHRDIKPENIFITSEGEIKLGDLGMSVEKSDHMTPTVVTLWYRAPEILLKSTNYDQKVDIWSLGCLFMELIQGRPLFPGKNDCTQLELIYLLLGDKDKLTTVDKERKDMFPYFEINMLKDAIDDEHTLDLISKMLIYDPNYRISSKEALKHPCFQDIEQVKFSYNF
Experiment [7] has as its target Protein kinase 7 (PK7), Plasmodium falciparum 3D7 (PF3D7_0213400) (UniProt Q7YTF7). Put plainly: inhibition of Plasmodium PK7 catalytic activity – biochemical, TCAMS antimalarial set, Kinase-Glo luminescence (AID 1159587). To be noted: recombinant PfPK7, Kinase-Glo ATP depletion luminescence.
The target of experiment [8] is Calcium-dependent protein kinase 4 (Plasmodium falciparum (isolate 3D7)) (UniProt Q8IBS5). The experiment in a line: PfCDPK4 kinase inhibitors, biochemical, TCAMS library (AID 1159588; cut-off not given, nearly all actives have IC50 up to about 0.91 µM). The note with it: recombinant PfCDPK4, Kinase-Glo ATP depletion luminescence.
Calcium-dependent protein kinase 4 (Plasmodium falciparum (isolate 3D7)), sequence (Q8IBS5 whole entry, looked up): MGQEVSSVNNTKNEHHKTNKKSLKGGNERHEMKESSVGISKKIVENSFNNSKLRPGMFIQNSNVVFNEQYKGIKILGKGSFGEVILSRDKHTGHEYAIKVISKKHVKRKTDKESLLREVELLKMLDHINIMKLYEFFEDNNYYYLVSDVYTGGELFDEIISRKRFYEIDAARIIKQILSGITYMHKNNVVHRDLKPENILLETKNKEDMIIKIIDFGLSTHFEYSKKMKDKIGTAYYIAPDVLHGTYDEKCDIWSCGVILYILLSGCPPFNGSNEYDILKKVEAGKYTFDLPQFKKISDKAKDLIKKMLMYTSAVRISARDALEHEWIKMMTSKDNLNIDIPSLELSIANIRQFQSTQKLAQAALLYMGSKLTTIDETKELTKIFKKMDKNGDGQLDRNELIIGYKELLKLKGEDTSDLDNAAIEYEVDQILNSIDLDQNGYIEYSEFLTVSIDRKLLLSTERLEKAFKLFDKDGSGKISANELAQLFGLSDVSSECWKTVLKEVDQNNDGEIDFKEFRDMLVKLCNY

Unmarked numbers belong to inactive results. For some of these results: Results with a measured potency or affinity are listed apart. Calls of active or inactive are those of the source. Unless noted, no rule for the calls is given here.

Calcium-dependent protein kinase 1 (Plasmodium falciparum (isolate 3D7)), sequence (P62344 whole entry, looked up): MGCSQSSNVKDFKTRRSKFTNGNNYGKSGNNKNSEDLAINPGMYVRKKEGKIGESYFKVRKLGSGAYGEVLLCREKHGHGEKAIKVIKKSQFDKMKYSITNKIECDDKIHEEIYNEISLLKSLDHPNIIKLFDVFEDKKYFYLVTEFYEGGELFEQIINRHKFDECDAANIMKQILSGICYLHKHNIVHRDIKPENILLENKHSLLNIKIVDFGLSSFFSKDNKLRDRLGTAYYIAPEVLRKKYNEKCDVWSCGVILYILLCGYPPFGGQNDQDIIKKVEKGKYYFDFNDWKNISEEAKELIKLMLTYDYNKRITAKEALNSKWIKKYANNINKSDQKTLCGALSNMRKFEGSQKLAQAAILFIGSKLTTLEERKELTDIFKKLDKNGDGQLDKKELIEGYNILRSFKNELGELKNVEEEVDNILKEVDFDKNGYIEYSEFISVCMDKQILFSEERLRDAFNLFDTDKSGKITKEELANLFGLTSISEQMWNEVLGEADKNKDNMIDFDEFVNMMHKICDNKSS
Protein kinase 7 (PK7), Plasmodium falciparum 3D7 (PF3D7_0213400), sequence (Q7YTF7 1-343): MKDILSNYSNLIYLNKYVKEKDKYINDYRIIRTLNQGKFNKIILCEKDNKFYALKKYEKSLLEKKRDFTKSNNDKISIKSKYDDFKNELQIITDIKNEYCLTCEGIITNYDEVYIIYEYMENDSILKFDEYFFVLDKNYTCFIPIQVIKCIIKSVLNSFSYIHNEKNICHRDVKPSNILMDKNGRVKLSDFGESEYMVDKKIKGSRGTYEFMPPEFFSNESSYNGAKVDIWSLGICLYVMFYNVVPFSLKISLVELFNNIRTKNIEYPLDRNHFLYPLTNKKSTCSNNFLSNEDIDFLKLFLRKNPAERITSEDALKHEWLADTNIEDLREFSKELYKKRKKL

In the case of `COc1ccc(C(C(=O)NC2CCN(C[C@H](O)c3ccnc4ccc(OC)cc34)CC2)N2CCN(c3ccc(Cl)c(Cl)c3)CC2)cc1` (stereo not given in full), the growth inhibition in experiment [1] was 79% (active); in experiment [4], 101% (active). Moreover, the values for the inhibition in experiment [2] and in experiment [3] were 12% and 2%, respectively. Besides, the result in experiment [5], in experiment [6], in experiment [7] and in experiment [8] was inactive.
In the case of `CC(=O)Nc1nc(C(=O)Nc2cccc(-c3ccc(-c4nc5ccccc5[nH]4)cc3)c2)cs1`, the growth inhibition was 60% (active) in experiment [1] and 101% (active) in experiment [4]. For the same molecule, the inhibition in experiment [2] was 88% (active); in experiment [3], -2%. For the same molecule, the result in experiment [5], in experiment [6], in experiment [7] and in experiment [8] was inactive.
For the molecule `CN1CCN(CCCN(Cc2ccc(-c3ccc(CNC4CCCC4)cc3)cc2)C(=O)CCC2CCCC2)CC1`, the growth inhibition is 96% (active) in experiment [1] and 98% (active) in experiment [4]. Besides, the inhibition in experiment [2] was 92% (active); in experiment [3] it was 2%. For the same molecule, the outcome in experiment [5], in experiment [6], in experiment [7] and in experiment [8] was inactive.
In the case of `Cc1ccc(O)cc1Nc1ccnc2cc(-c3nccs3)ccc12`, the results for the growth inhibition in experiment [1] and in experiment [4] were 83% (active) and 102% (active), respectively. Further, the results for the inhibition in experiment [2] and in experiment [3] were 63% (active) and 2%, respectively. In addition, the result in experiment [5], in experiment [6], in experiment [7] and in experiment [8] was inactive.
Turning to `CCc1nc(N)nc(N)c1-c1ccc(C(C)(C)C)cc1`, the growth inhibition is -5% in experiment [1] and 94% (active) in experiment [4]. The inhibition in experiment [2] is 27%; in experiment [3], -7%. Moreover, the result in experiment [5], in experiment [6], in experiment [7] and in experiment [8] was inactive.
In the case of `CCN(C)c1cc(C(=O)N[C@@H](Cc2ccccc2)[C@H](O)CNC(C)(C)c2cccc(OC)c2)cc(N2CCCC2=O)c1`, the growth inhibition in experiment [1] is 81% (active); in experiment [4], 100% (active). Besides, the inhibition in experiment [2] was -1%; in experiment [3], 1%. Also, the outcome in experiment [5], in experiment [6], in experiment [7] and in experiment [8] was inactive.
Regarding `COc1cc(Nc2ccnc3ccc(C(C)(C)C)cc23)cc(OC)c1OC`, the growth inhibition in experiment [1] was 80% (active); in experiment [4], 100% (active). For the same molecule, the inhibition in experiment [2] is 12%; in experiment [3] it was 1%. For the same molecule, the result in experiment [5], in experiment [6], in experiment [7] and in experiment [8] was inactive.
`CN(CCc1ccccc1)c1ncc(-c2cccc(CNCCC3CCCN3C)c2)cn1` (stereo not given): the results for the growth inhibition in experiment [1] and in experiment [4] were 98% (active) and 92% (active), respectively. For the same molecule, the inhibition in experiment [2] is 99% (active); in experiment [3], -1%. Moreover, the result in experiment [5], in experiment [6], in experiment [7] and in experiment [8] was inactive.
In the case of `NC(=O)c1cccc(Nc2nccc(Nc3ccc(Oc4c(Cl)cccc4Cl)c(Cl)c3)n2)c1`, the growth inhibition in experiment [1] was 17%; in experiment [4], 93% (active). For the same molecule, the inhibition was 2% in experiment [2] and 5% in experiment [3]. Besides, the result in experiment [5], in experiment [6], in experiment [7] and in experiment [8] was inactive.
For the molecule `COc1ccc(OC)c(NC(=O)C2c3ccccc3C(=O)N(CC(C)C)C2c2cccs2)c1` (stereo not given), the growth inhibition in experiment [1] is 66% (active); in experiment [4], 100% (active). For the same molecule, the inhibition in experiment [2] was 9%; in experiment [3] it was -5%. Besides, the result in experiment [5], in experiment [6], in experiment [7] and in experiment [8] was inactive.
For the molecule `Cc1oc(-c2ccccc2)nc1CCOc1ccc(C[C@H](Nc2ccccc2C(=O)c2ccccc2)C(=O)NCc2ccccn2)cc1`, the growth inhibition in experiment [1] is 54% (active); in experiment [4] it was 88% (active). Moreover, the inhibition is -2% in experiment [2] and -1% in experiment [3]. For the same molecule, the outcome in experiment [5], in experiment [6], in experiment [7] and in experiment [8] was inactive.
For the molecule `Cc1cccc2[nH]c(-c3cccc(-c4cccc(NC(=O)Nc5cccc(C#N)c5)c4)c3)nc12`, the values for the growth inhibition in experiment [1] and in experiment [4] were 99% (active) and 101% (active), respectively. Besides, the inhibition was 22% in experiment [2] and 6% in experiment [3]. Besides, the outcome in experiment [5], in experiment [6], in experiment [7] and in experiment [8] was inactive.
In the case of `CNC(=O)c1[nH]c(-c2ccccc2)nc1NC(C)=O`, the growth inhibition was -2% in experiment [1] and 100% (active) in experiment [4]. The figures for the inhibition in experiment [2] and in experiment [3] were -3% and -2%, respectively. The result in experiment [5], in experiment [6], in experiment [7] and in experiment [8] was inactive.
Take `CCNCc1cccc(-c2ccc3ccnc(N)c3c2)c1`: the growth inhibition in experiment [1] is 98% (active); in experiment [4] it was 100% (active). In addition, the inhibition is 17% in experiment [2] and 0% in experiment [3]. In addition, the outcome in experiment [5], in experiment [6], in experiment [7] and in experiment [8] was inactive.
Take `COc1c(C(=O)NC2CCN(Cc3ccccc3)C2)cnc2ccccc12` (stereo not given): the growth inhibition in experiment [1] is 12%; in experiment [4], 86% (active). Besides, the inhibition in experiment [2] was 2%; in experiment [3] it was -4%. For the same molecule, the outcome in experiment [5], in experiment [6], in experiment [7] and in experiment [8] was inactive.
Consider `Nc1cccc(CNCc2ccc(-c3ccc(-c4nc5ccc(C(F)(F)F)cc5[nH]4)s3)cc2)c1`, for which the growth inhibition in experiment [1] is 98% (active); in experiment [4], 102% (active). Further, the inhibition is 28% in experiment [2] and -2% in experiment [3]. In addition, the outcome in experiment [5], in experiment [6], in experiment [7] and in experiment [8] was inactive.
For `N=c1c2c(n(Cc3ccccc3)c3c1CCC3)CCCC2`, the growth inhibition in experiment [1] was 39%; in experiment [4], 86% (active). For the same molecule, the inhibition in experiment [2] was 4%; in experiment [3], -4%. Moreover, the result in experiment [5], in experiment [6], in experiment [7] and in experiment [8] was inactive.
`COc1ccc(CNC(=O)c2cc3c(=O)n4ccccc4nc3n(CCc3ccccc3)c2=N)cc1`: the figures for the growth inhibition in experiment [1] and in experiment [4] were 22% and 99% (active), respectively. Also, the results for the inhibition in experiment [2] and in experiment [3] were 26% and -4%, respectively. Besides, the result in experiment [5], in experiment [6], in experiment [7] and in experiment [8] was inactive.
`Nc1ncc(-c2ccc(Cl)c(Cl)c2)c(N)n1`: the values for the growth inhibition in experiment [1] and in experiment [4] were -2% and 94% (active), respectively. For the same molecule, the inhibition in experiment [2] was 65% (active); in experiment [3], -2%. Moreover, the result in experiment [5], in experiment [6], in experiment [7] and in experiment [8] was inactive.
Consider `Oc1ccccc1N1CCN(c2ccc(-c3nc4ccccc4[nH]3)cn2)CC1`, for which the growth inhibition in experiment [1] is 50% (active); in experiment [4] it was 97% (active). The inhibition in experiment [2] is -12%; in experiment [3], -2%. Moreover, the result in experiment [5], in experiment [6], in experiment [7] and in experiment [8] was inactive.
